{
  "source": "PubChem BioAssay AID624300",
  "about": "(Southern Research Specialized Biocontainment Screening …, 2012)",
  "note": "The campaign covered roughly 2,400 compounds. About 360 (15%) were called active. The list is a sample of the results. Measured potencies and affinities stand elsewhere. Values without a mark were called inactive.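 The calls were made as follows: active = viability falls under 70% at one or more tested concentrations, taken as toxicity; inactive = viability stays over 70% at every dose.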",
  "data": [
    {"assay": "viability loss in HeLa cells – cytotoxicity control for MgcRacGAP inhibitor project, dose response (AID 624300);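 also: 100% = median of untreated control wells on the same plate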", "details": "CellTiter-Glo luminescence, 24 h; series mostly up to 100 µM; viability: at the top concentration", "units": {"viability": "%"}, "values": [
      {"smiles": "COc1ccc(OCC(O)CN2CCCC2)cc1", "note": "(centres undefined)", "viability": 102},
      {"smiles": "OCCN1CCN(CC(O)COC(c2ccc(F)cc2)c2ccc(F)cc2)CC1", "note": "(centres undefined)", "viability": 101},
      {"smiles": "c1ccc(CNC23CC4CC(CC(C4)C2)C3)nc1", "viability": 100},
      {"smiles": "COc1ccc(S(=O)(=O)N2CCC(N3CCN(Cc4ccccc4)CC3)CC2)cc1", "viability": 98.1},
      {"smiles": "O=C(CSc1cn[nH]n1)Nc1cccc(C(=O)O)c1", "viability": 94.8},
      {"smiles": "Cc1cc(C)c(OCCCCN(C)Cc2ccccc2)c(C)c1", "viability": 89.7},
      {"smiles": "CN(CCOc1ccc(Cl)c(Cl)c1)Cc1ccccc1", "viability": 89.3},
      {"smiles": "Cc1ccc(OCCCCNC(C)(C)C)c([N+](=O)[O-])c1", "viability": 95.7},
      {"smiles": "Cc1ccc(-n2[nH]c(=O)c3cccnc32)cc1", "viability": 96.6},
      {"smiles": "Nc1ccc(N2CCN(C(=O)c3cccs3)CC2)cc1", "viability": 103},
      {"smiles": "COc1cc(/C=N/Nc2nc3ccccc3s2)ccc1O", "viability": 88.9},
      {"smiles": "COc1cc(/C=C/C(=O)OCC(=O)NCCCc2ccccc2)ccc1O", "viability": 91.6},
      {"smiles": "CC(=O)Nc1n[nH]c(=S)s1", "viability": 102},
      {"smiles": "O=C(N/N=C/c1sc2ccccc2c1O)c1cccc2ccccc12", "viability": 88.4},
      {"smiles": "O=C(CNC(=O)c1ccc2c(c1)OCCO2)N/N=C/c1ccc(O)cc1O", "viability": 109},
      {"smiles": "CN(C)/C=C1/C=C(c2ccccc2)OC1=O", "viability": 106},
      {"smiles": "COc1cc(/C=N/N=C2/NC(=O)C(c3ccccc3)S2)ccc1O", "note": "(centres undefined)", "viability": 92},
      {"smiles": "O=C(CN1CCCCCC1)NN(Cc1ccccc1)c1ccccc1", "viability": 101},
      {"smiles": "S=C(NCCCN1CCOCC1)Nc1ccc(Nc2ccccc2)cc1", "viability": 103},
      {"smiles": "Cc1ccc(CNc2ncc(-c3ccccc3)n2C)o1", "viability": 96.2},
      {"smiles": "Cn1c(-c2ccccc2)cnc1NCc1ccc(-c2ccccc2)cc1", "viability": 86.2},
      {"smiles": "COc1cc(CNc2ncc(-c3ccc(Br)cc3)n2C)cc(OC)c1O", "viability": 99.2},
      {"smiles": "COc1ccccc1CNc1ncc(-c2ccccc2)n1C", "viability": 81.4},
      {"smiles": "Clc1ccccc1CNCc1ccc2c(c1)OCO2", "viability": 97.4},
      {"smiles": "COc1ccc(CNc2ncc(-c3ccc(Br)cc3)n2C)cc1OC", "viability": 93.4},
      {"smiles": "O=C1c2ccccc2C(=O)N1/N=C/c1ccc(O)c(O)c1", "viability": 98.4},
      {"smiles": "COc1ccc(C(=O)CCC(=O)Nc2cc(Cl)c(O)c(Cl)c2)cc1", "viability": 103},
      {"smiles": "N#CC1=C(N)NC(=S)C(C(N)=O)C1c1ccc([N+](=O)[O-])cc1", "note": "(centres undefined)", "viability": 101},
      {"smiles": "Cc1ccc(COC(=O)Cc2coc3cc(O)ccc23)cc1", "viability": 109},
      {"smiles": "CCS(=O)(=O)c1cc([N+](=O)[O-])c(Sc2ccccc2N)s1", "viability": 97.9},
      {"smiles": "CCOc1cc(/C=N/NC(=O)NN(C)c2ncc(C(F)(F)F)cc2Cl)ccc1O", "viability": 104},
      {"smiles": "O=C(Cc1ccc(Cl)cc1)N/N=C/c1ccc(O)c(O)c1", "viability": 104},
      {"smiles": "O=c1c(O)c(-c2ccc(O)c(O)c2)oc2cc(O)ccc12", "viability": 93.5},
      {"smiles": "COC(=O)c1[nH]c2ccc(Cl)cc2c1NC(=O)Oc1ccccc1", "viability": 90.4}
    ]}
  ]
}
